According to the supplement of paper PMC7156485:

Experiments:
Details in all cases: concentration: 10 µM; 24 h
[1] = test system: HCC1569; experiment: cell number relative to DMSO (% of DMSO); higher = more cells (less growth inhibition / toxicity)
How it was run: (§1)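 Six fields per well were imaged at ×10 after the cells were fixed in 3.7% formaldehyde and stained with a rabbit anti-H1.0 antibody, an AlexaFluor 647 secondary and DAPI. The HCC1569 and TDF cells had been plated at 800 per well in 384-well plates (RPMI, 10% FBS) and treated in triplicate with compounds at 10 µM for 24 h at 37 °C. The values are the median of replicates of H1.0 nuclear intensity or cell number, as percent of the plate control. Smoothing for positional effects was applied to HCC1569 data.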

[2] = test system: TDF; experiment: as above
How it was run: as §1

[3] = test system: TDF; experiment: H1.0 immunofluorescence intensity relative to DMSO (% of DMSO); higher = stronger H1.0 induction, active = 120 or more
How it was run: as §1

[4] = test system: HCC1569; experiment: H1.0 immunofluorescence intensity relative to DMSO (% of DMSO); higher = stronger H1.0 induction, active = 140 or more
How it was run: as §1
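Throughout, for H1.0 immunofluorescence intensity relative to DMSO: TDF is a line of transformed human dermal fibroblasts of mesenchymal origin.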
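Throughout, for cell number relative to DMSO: TDF denotes transformed human dermal fibroblasts of mesenchymal origin.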

| SMILES | cell number [1] | cell number [2] | H1.0 immunofluorescence intensity [3] | H1.0 immunofluorescence intensity [4] |
| --- | --- | --- | --- | --- |
| Cc1ccc(Cl)c(Nc2ccccc2C(=O)[O-])c1Cl.[Na+] [sodium 2-(2,6-dichloro-3-methylanilino)benzoate] | 99.4 | 111 | 97.9 (inactive) | 102 (inactive) |
| CC(CN1c2ccccc2Sc2ccccc21)N(C)C.Cl (stereo not drawn) [Promethazine.HCl] | 104 | 101 | 96.1 (inactive) | 121 (inactive) |
| CCCCCCC(O)CC=CCCCCCCCC(=O)O (stereo not drawn) [Ricinoleic acid] | 98.1 | 104 | 97.7 (inactive) | 101 (inactive) |
| O=C(CO)N1CCC(c2[nH]nc(-c3ccc(Cl)cc3)c2-c2ccncn2)CC1 | 93.2 | 105 | 91.3 (inactive) | 96 (inactive) |
| CNCCC=C1c2ccccc2CCc2ccccc21.Cl [Nortriptyline hydrochloride] | 88.9 | 93.9 | 109 (inactive) | 117 (inactive) |
| C[C@H](O)[C@H](O)[C@H]1CNc2[nH]c(N)nc(=O)c2N1.Cl.Cl | 103 | 97.2 | 92.5 (inactive) | 97 (inactive) |
| CCOC(=O)Nc1ccc(NCc2ccc(F)cc2)nc1N.O=C(O)C=CC(=O)O [Flupirtine maleate] | 97.3 | 99.2 | 89.1 (inactive) | 105 (inactive) |
| CC1CCC2C(C)(CO)C(O)CCC2(C)C12CCC(CO)(CCO)O2 (stereo not drawn) [Lagochiline] | 98.2 | 99.8 | 97 (inactive) | 100 (inactive) |
| CC(=O)SCC[N+](C)(C)C.[Cl-] [Acetylthiocholine chloride] | 102 | 111 | 89.2 (inactive) | 92.5 (inactive) |
| CCC1(O)C(=O)OCc2c1cc1n(c2=O)Cc2cc3c(CN(C)C)c(O)ccc3nc2-1.Cl (stereo not drawn) [Topotecan.HCl] | 65.7 | 17.1 | 154 (active) | 96.3 (inactive) |
| O=C(O)c1ccccc1C(=O)Nc1ccc(-c2ccccc2)cc1 [2-[([1,1'-biphenyl]-4-ylamino)carbonyl]benzoic acid] | 104 | 99.9 | 98.7 (inactive) | 95.6 (inactive) |
| CCCCCCCCCCCCCCCCCCOCC(COP(=O)([O-])OCC[N+](C)(C)C)OC(C)=O (stereo not drawn) | 98.8 | 115 | 92.5 (inactive) | 103 (inactive) |
| CC(C)CC(NC(=O)C(COC(C)(C)C)NC(=O)C(Cc1ccc(O)cc1)NC(=O)C(CO)NC(=O)C(Cc1c[nH]c2ccccc12)NC(=O)C(Cc1cnc[nH]1)NC(=O)C1CCC(=O)N1)C(=O)NC(CCCN=C(N)N)C(=O)N1CCCC1C(=O)NNC(N)=O (stereo not drawn) [Goserelin] | 100 | 105 | 94.5 (inactive) | 103 (inactive) |
| CCCC1CC(C(=O)NC(C(C)Cl)C2OC(SC)C(O)C(O)C2O)N(C)C1.Cl (stereo not drawn) [Clindamycin.HCl] | 111 | 110 | 106 (inactive) | 91.3 (inactive) |
| CC1=NC(=NNc2ccc(C(=O)[O-])cc2)C(COP(=O)([O-])[O-])=C(C=O)C1=O.[Na+].[Na+].[Na+] | 101 | 103 | 93.5 (inactive) | 103 (inactive) |
| c1coc(CNc2ncnc3nc[nH]c23)c1 [Kinetin] | 103 | 112 | 95.4 (inactive) | 92.8 (inactive) |
| O=C(O)Cc1c[nH]c2ccc(O)cc12 [5-Hydroxyindolacetic acid] | 104 | 99.5 | 99.9 (inactive) | 97.9 (inactive) |
| CC(CCc1ccccc1)NCC(O)c1ccc(O)c(C(N)=O)c1.Cl (stereo not drawn) [Labetalol hydrochloride] | 101 | 106 | 83.5 (inactive) | 99.3 (inactive) |
| C[C@H]1C[C@H]2[C@@H]3CCC4=CC(=O)C=C[C@]4(C)[C@@]3(F)[C@@H](O)C[C@]2(C)[C@@]1(O)C(=O)COP(=O)([O-])[O-].[Na+].[Na+] | 97.2 | 106 | 83.8 (inactive) | 111 (inactive) |
| CC(N)(Cc1ccc(O)c(O)c1)C(=O)O (racemic) | 101 | 101 | 90.9 (inactive) | 98.2 (inactive) |
| CC(C)C[C@@H](C(=O)O)c1cc(-c2ccc(C(F)(F)F)cc2)cc(-c2ccc(C(F)(F)F)cc2)c1 | 98.7 | 92.4 | 93.7 (inactive) | 115 (inactive) |
| C=C1CCC(O)CC1=CC=C1CCCC2(C)C1CCC2C(C)CCCC(C)(C)O (stereo not drawn) [Calcifediol] | 97.4 | 104 | 99.9 (inactive) | 120 (inactive) |
